Compound activity as filed in PubChem.
hcDAF-12 act: H. contortus DAF-12 nuclear receptor activators, primary screen, cell-based, luminescence, HEK293, lit1-tk-luc reporter; HEK293 hcDAF-12 lit1-tk-luc reporter; 0% DMSO, 100% Δ7-dafachronic acid; activation, % at 6.8 µM; 370,000 tested, 1.4% active; AID 652067, 2013;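 active = activation above the mean of all tested compounds plus 3 SD, cut at about 5.5% in these data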;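 note: 100% = response to 3 µM Δ7-dafachronic acid high control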
DAX1 inh-1: DAX1 (NR0B1) inhibitors, primary screen, cell-based, HEK293, Gal4-DAX1, luciferase luminescence. inhibition, % at 6.75 µM. AID 504766, 2011. 340,000 tested, 0.99% active. HEK293 Gal4-DAX1 luciferase reporter;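 active = inhibition above the mean over all tested compounds plus 3 SD, cut at about 4.2% in these data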;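 note: 0% = DAX1-transfected cells with DMSO and 100% = empty-vector control cells with DMSO; inhibition shows as a rise in luminescence from relieved DAX1 repression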
NR1D1 modulator: modulators of Rev-erb alpha DNA binding, primary screen, biochemical, FITC-DNA, fluorescence polarization, uHTS. Rev-erbα–FITC-DNA binding, 90 min. activity, % at 10 µM. 370,000 tested, 0.79% active. AID 1259318, 2017;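 active = activity above about 14%, limit read from the data; passing the limit was not always enough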;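 note: 0% = DMSO wells with 35 nM protein and 100% = DMSO wells with 750 nM protein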
Target sequence (P20393 whole entry, looked up): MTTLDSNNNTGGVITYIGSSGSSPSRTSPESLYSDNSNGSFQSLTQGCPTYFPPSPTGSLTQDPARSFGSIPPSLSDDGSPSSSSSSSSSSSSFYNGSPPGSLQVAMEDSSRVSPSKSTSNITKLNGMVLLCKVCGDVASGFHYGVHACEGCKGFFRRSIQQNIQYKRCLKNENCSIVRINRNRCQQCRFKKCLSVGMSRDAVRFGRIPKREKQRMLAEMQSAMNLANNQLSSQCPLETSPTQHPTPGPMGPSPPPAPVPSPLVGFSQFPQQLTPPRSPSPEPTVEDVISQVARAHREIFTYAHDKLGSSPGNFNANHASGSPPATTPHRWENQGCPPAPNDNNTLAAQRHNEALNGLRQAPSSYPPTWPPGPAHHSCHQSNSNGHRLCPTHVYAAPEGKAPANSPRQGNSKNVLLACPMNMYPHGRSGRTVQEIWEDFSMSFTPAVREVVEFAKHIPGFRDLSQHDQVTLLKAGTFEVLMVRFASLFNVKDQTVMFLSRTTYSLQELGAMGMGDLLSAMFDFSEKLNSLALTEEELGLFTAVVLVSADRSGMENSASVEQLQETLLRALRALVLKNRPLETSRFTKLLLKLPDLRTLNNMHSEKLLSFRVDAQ
hgDAF-12 ag: H. glycines DAF-12 receptor agonists, primary screen, cell-based, luminescence, HEK293, GAL4 fusion, UAS-luciferase | Nuclear hormone receptor DAF-12 (Heterodera glycines), GAL4 fusion | HEK293 GAL4-hgDAF12 UAS-luciferase reporter, agonist luminescence; normalized to butyrate control | activation, % at 6.8 µM | 370,000 tested, 1.8% active | AID 687014, 2013;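 active = activation above a cutoff set at the mean of all screened compounds plus 3 SD, cut at about 10% in these data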;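 note: 0% = DMSO wells and 100% = sodium butyrate wells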
DAX1 inh-2: DAX1 (NR0B1) inhibitors on StAR promoter, primary screen, cell-based, luminescence, SF-1 (NR5A1), full-length DAX-1; HEK293T StAR-luciferase reporter, SF-1/DAX-1 repression relief; inhibition, % at 6.8 µM; 370,000 tested, 1.1% active; AID 652010, 2013;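 active = inhibition above the mean over all tested compounds plus 3 SD, cut at about 3.6% in these data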;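 note: 0% = DAX-1 cells with DMSO and 100% = cells lacking DAX-1 with DMSO; higher inhibition means more luminescence from relief of DAX-1 repression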
ssDAF12 agonist: S. stercoralis DAF-12 nuclear receptor activators, primary screen, cell-based, luminescence, HEK293, GRIP1 co-expression, lit1-tk-luc; HEK293 ssDAF-12/GRIP1 lit1-tk-luc reporter; % of 3 µM dafachronic acid response; activation, % at 6.8 µM; 370,000 tested, 1% active; AID 652126, 2013;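 active = activation above the mean over all tested compounds plus 3 SD, cut at about 0.9% in these data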;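 note: 0% = DMSO-only wells and 100% = 3 µM delta7-dafachronic acid wells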
* marks the source's active call; other numbers are inactive results; · = not tested or not shown. This is a sample that favours compounds with a hit; in the whole collection about 4.8% have one here.

SMILES	hcDAF-12 act	DAX1 inh-1	NR1D1 modulator	hgDAF-12 ag	DAX1 inh-2	ssDAF12 agonist
Cc1ccc(CNc2ccc3c(c2)ncn3C)cc1	2.9	1.1	-3.0	5.7	2.4	0.1
COc1ccc(C(=O)Nc2ccc3[nH]ccc3c2)cc1OC	0.8	3.1	0.0	5.5	1.6	-0.6
Cc1ccc(NC(=O)CCc2ccccc2)cc1C	-0.2	3.5	0.5	8.7	1.0	0.4
CCC(C)NS(=O)(=O)c1ccc(NC(=O)c2cccs2)cc1 (stereo not given)	-1.7	0.4	3.8	1.3	-0.7	-1.3
Cc1ccc(/C=C/C(=O)Nc2ccc(N(C)C)cc2)o1	-1.0	1.2	-4.9	5.2	1.7	1.6*
Cc1noc(C)c1C(=O)OCC(=O)/C=C1/N(C)c2ccccc2C1(C)C	-1.3	5.9*	7.8	3.7	0.0	-1.4
COc1cccc(C=C2Cc3ccccc3C2=O)c1	3.2	·	11.6	10.1	1.2	-1.1
C=CCN(CC=C)c1cnn(-c2nc3ccccc3[nH]2)c(=O)c1Cl	2.4	0.1	1.1	7.0	2.7	-1.2
COC(=O)[C@]12C[C@H](CC(=O)N3CCCCC3)C(=O)N(Cc3ccc(Cl)cc3Cl)C1=C[C@H](C(C)C)O[C@@H]2C1CC1	-2.3	·	-4.2	-0.9	-1.3	-0.3
COc1ccc(C(=O)Nc2ccc3[nH]ncc3c2)cc1	3.2	-3.7	3.1	13.2*	2.3	0.8
CCC(=O)OCCCN1CCC2(CCCCC2)C1=O	0.5	·	-2.2	-0.2	·	-0.6
COc1ccc(Cc2c(C(C)(C)C)nc3cc(C)c(Br)c(C)n23)c(C)c1	0.5	·	-2.2	3.8	0.0	1.8*
O=C(NC1=NC2CCCCC2N1)c1ccccc1 (stereo not given)	1.6	1.4	0.8	8.2	3.8*	0.3
CC(=S)/C=C1\Sc2ccccc2N1C	-0.6	1.5	1.1	-2.0	-1.1	-1.2
COc1ccc(OCCOc2ccccc2[N+](=O)[O-])cc1	0.6	0.6	0.1	8.5	1.6	1.2*
Cn1c(C2CC(=O)N(Cc3ccccc3)C2)nc2ccccc21 (stereo not given)	-1.5	2.0	0.3	1.4	-0.3	1.1*
COc1ccc(Cc2c(-c3ccc(F)cc3)nc3cc(C)c(Br)c(C)n23)c(C)c1	5.7*	·	0.6	10.0	1.3	2.2*
Cc1nn(-c2ccccc2)c2nc(N)c(C#N)c(-c3ccc(F)cc3)c12	-2.7	-0.6	5.2	-1.5	-0.8	-1.9
CCOC(=O)Cn1cc(CN2C(C(=O)OC)CN(C3CCCC3)CCS2(=O)=O)nn1 (stereo not given)	-1.7	·	6.6	2.6	-0.4	-0.1
Cc1noc(/C=C/N(C)C)c1S(=O)(=O)N1CCCC(C(=O)N2CCc3ccccc32)C1 (stereo not given)	1.5	-0.2	-0.9	-0.5	-0.1	-0.9
